“And” between values parts separate entries of the source, which are not always exact repeats. Equal values may be shown once. Inconclusive results are not listed. The source made the active and inactive calls. Calls follow the shape of the dose curve; as a rule, active = well fitted curve in the direction sought with a large enough effect in the repeat runs; inconclusive = weak or mixed curves; inactive = no such curve, though single readings can be large; an effect the other way counts as inactive or inconclusive.
Key:
[1] = A CellTox Green Cytotoxicity Assay to monitor cytotoxicity in HEK293 cells - 32 hour (AID 1224881); also: nearly all actives have a fitted effect of over 40% in size; also: potency is read from the fitted curve at half-maximal effect
How it was run: (§1)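 Fluorescence intensity, read at 0, 8, 16, 24, 32 and 40 h of compound treatment, reflected dye binding to DNA of dead HEK293 cells; compounds (23 nL, DMSO) were added 5 h after plating cells with reagent.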

[2] = A CellTox Green Cytotoxicity Assay to monitor cytotoxicity in HepG2 cells - 0 hour (AID 1224882); also: nearly all actives have a fitted effect of over 35% in size
How it was run: (§2)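 Using 1536-well format, dye-containing HepG2 suspension was seeded, allowed 5 h at 37 C/5% CO2, dosed by pintool with compounds, positive and negative controls, and imaged for fluorescence across 40 h.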

[3] = A CellTox Green Cytotoxicity Assay to monitor cytotoxicity in HepG2 cells - 32 hour (AID 1224883); also: nearly all actives have a fitted effect of over 50% in size; also: potency is read from the fitted curve at half-maximal effect
How it was run: as §2

[4] = A CellTox Green Cytotoxicity Assay to monitor cytotoxicity in HEK293 cells - 8 hour (AID 1224884); also: nearly all actives have a fitted effect of over 35% in size; also: potency is read from the fitted curve at half-maximal effect
How it was run: as §1

[5] = qHTS RealTime-Glo MT Cell Viability Assay in HepG2 cells - 16 hour (AID 1224885); also: nearly all actives have a fitted effect of over 50% in size; also: potency is read from the fitted curve at half-maximal effect
How it was run: (§3)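 Tox21 10K library screened in qHTS format on HepG2 cells carrying RealTime-Glo reagents. Compounds were added after a 5 h preincubation, and the luminescent signal from continuous culture was measured repeatedly during 40 h treatment.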

[6] = qHTS RealTime-Glo MT Cell Viability Assay in HEK293 cells - 24 hour (AID 1224886); also: nearly all actives have a fitted effect of over 50% in size; also: potency is read from the fitted curve at half-maximal effect
How it was run: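 Luminescence generated by NanoLuc from substrate produced by living HEK293 cells served as the viability signal. Each value reflects the reading at its stated time point during continuous 40 h compound exposure at 37 C.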

[7] = qHTS RealTime-Glo MT Cell Viability Assay in HEK293 cells - 8 hour (AID 1224887); also: nearly all actives have a fitted effect of over 50% in size; also: potency is read from the fitted curve at half-maximal effect
How it was run: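 Viable HEK293 cells reduce a cell-permeant prosubstrate; the product diffuses out and is consumed by NanoLuc in the medium to give light. Compounds went in after a 5 h incubation and plates were read over the treatment course.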

[8] = qHTS RealTime-Glo MT Cell Viability Assay in HepG2 cells - 0 hour (AID 1224889); also: nearly all actives have a fitted effect of over 50% in size
How it was run: as §3

[9] = A CellTox Green Cytotoxicity Assay to monitor cytotoxicity in HepG2 cells - 8 hour (AID 1224890); also: nearly all actives have a fitted effect of over 45% in size; also: potency is read from the fitted curve at half-maximal effect
How it was run: as §2

[10] = A CellTox Green Cytotoxicity Assay to monitor cytotoxicity in HEK293 cells - 16 hour (AID 1224888); also: nearly all actives have a fitted effect of over 35% in size; also: potency is read from the fitted curve at half-maximal effect
How it was run: as §1

Measured: Potency

C=CC(=O)[O][Sn]([CH2]CCC)([CH2]CCC)[CH2]CCC
inactive: [2] | [8]
active: [1] 3.47 µM | [3] 0.692 µM | [4] 21.9 µM | [5] 0.549 µM | [6] 0.436 µM | [7] 871 nM | [9] 0.977 µM

CCC1(CC)C(=O)N=C(O)NC1=O
not listed: [7]
inactive: all other assays above

O=c1c2ccccc2c(=O)c2c1cc(Cl)c1[nH]c3c([nH]c12)c(Cl)cc1c(=O)c2ccccc2c(=O)c13
not listed: [10]
inactive: all other assays above

O=C(Cl)c1ccccc1F
inactive: all assays above

Cc1ccc2cc3c(ccc4ccccc43)c3c2c1CC3
active: [3] 6.93 µM
not listed: [10]
inactive: all other assays above

CCC(C)Br (centres undefined)
not listed: [10]
inactive: all other assays above

[O-][Cl+3]([O-])([O-])O
inactive: all assays above

BrCC(Br)(Br)Br
active: [6] 45.3 µM | [7] 16100 nM
not listed: [10]
inactive: all other assays above

CC(C)C(Br)C(=O)NC(N)=O (centres undefined)
not listed: [7]
inactive: all other assays above

O=[N+]([O-])c1ccc(CCl)cc1
not listed: [7]
inactive: all other assays above

CN1[C@@H]2CC[C@H]1CC(O)C2 (some centres undefined)
not listed: [10]
inactive: all other assays above

Cc1cc2c3c(c1)C(c1ccccc1)=N[C@@H](NC(=O)c1ccncc1)C(=O)N3CC2
not listed: [8]
inactive: all other assays above

BrCCCBr
not listed: [7]
inactive: all other assays above

COc1ccc2c(c1OC)C(=O)O[C@@H]2[C@H]1c2cc3c(cc2CCN1C)OCO3
not listed: [10]
inactive: all other assays above

Brc1ccc(Oc2ccc(Br)cc2Br)c(Br)c1
active: [6] 49 µM
not listed: [7]
inactive: all other assays above

COC(=O)c1ccccc1S(=O)(=O)NC(=O)Nc1nc(C)nc(OC)n1
not listed: [10]
inactive: all other assays above

O=S(=O)(O)F
not listed: [7]
inactive: all other assays above

CC(C)[C@@H](Nc1ccc(C(F)(F)F)cc1Cl)C(=O)OC(C#N)c1cccc(Oc2ccccc2)c1 (some centres undefined)
not listed: [7]
inactive: all other assays above

CCN(CC)CCc1c[nH]c2ccccc12
not listed: [10]
inactive: all other assays above

CC1CN1 (centres undefined)
not listed: [10]
inactive: all other assays above

Clc1ccc(C(c2ccc(Cl)cc2)C(Cl)Cl)cc1
active: [1] 49 µM | [6] 44.4 µM and 43.6 µM | [7] 44.4 µM and 38.9 µM
not listed: [10]
inactive: all other assays above

CCOP(=O)(OCC)Oc1nc(Cl)c(Cl)cc1Cl
not listed: [10]
inactive: all other assays above

O.O.O.O.O.O.O.O=S(=O)([O-])[O-].[Co+2]
not listed: [8]
inactive: all other assays above

COc1cnc(OC)n2nc(NS(=O)(=O)c3c(OCC(F)F)cccc3C(F)(F)F)nc12
inactive: all assays above

Cc1nn(-c2cc(NS(C)(=O)=O)c(Cl)cc2Cl)c(=O)n1C(F)F
not listed: [10]
inactive: all other assays above

CCCCN(CCCC)C(=S)[S-].CCCCN(CCCC)C(=S)[S-].[Ni+2]
inactive: all assays above

CN1C2CCC(C)(C)C1CC(OC(=O)C(O)(c1cccs1)c1cccs1)C2 (centres undefined)
not listed: [10]
inactive: all other assays above

O=[N+]([O-])c1cccc2cccc([N+](=O)[O-])c12
not listed: [10]
inactive: all other assays above

C=C(C)C(=O)[O][Sn]([CH2]CCC)([CH2]CCC)[CH2]CCC
inactive: [2] | [8]
active: [1] 0.49 µM | [3] 0.616 µM | [4] 11 µM | [5] 0.436 µM | [6] 0.309 µM | [7] 776 nM | [10] 8.71 µM | [9] 0.871 µM

CC[N+]1(CC)CCC(OC(=O)C(O)(c2ccccc2)c2ccccc2)C1 (centres undefined)
not listed: [7]
inactive: all other assays above

COP(=O)(OC)Oc1ccc([N+](=O)[O-])cc1
inactive: all assays above

CCCCn1cc[n+](C)c1 (tested in a mixture with another compound)
not listed: [10]
inactive: all other assays above

S=C=Nc1ccccc1
not listed: [5]
inactive: all other assays above

COC(=O)N(OC)c1ccccc1COc1ccn(-c2ccc(Cl)cc2)n1
not listed: [6] | [7]
inactive: all other assays above

N#CCCl
not listed: [6]
inactive: all other assays above

[F][Sn]([c]1ccccc1)([c]1ccccc1)[c]1ccccc1
active: [1] 1.74 µM | [3] 1.95 µM | [4] 5.49 µM | [5] 0.871 µM | [6] 0.49 µM | [10] 6.16 µM | [9] 2.45 µM
inactive: [2] | [8]

CN(C)CCc1c[nH]c2ccccc12
not listed: [5]
inactive: all other assays above

COc1ccc(Cc2nccc3cc(OC)c(OC)cc23)cc1OC
active: [6] 4.77 µM | [7] 4770 nM
not listed: [5]
inactive: all other assays above

Cc1ccccc1OP(=O)(Oc1ccccc1C)Oc1ccccc1C
not listed: [6] | [7]
inactive: all other assays above

CCC1COC(Cn2cncn2)(c2ccc(Cl)cc2Cl)O1 (centres undefined)
not listed: [6] | [10]
inactive: all other assays above

CCC(C)Nc1c([N+](=O)[O-])cc(C(C)(C)C)cc1[N+](=O)[O-] (centres undefined)
not listed: [7]
inactive: all other assays above

CCOP(=S)(OCC)Oc1cc(C)nc(N(CC)CC)n1
not listed: [5]
inactive: all other assays above

CC(=O)[O-].CC(=O)[O-].O.O.O.[Pb+2]
not listed: [6]
inactive: all other assays above

CC(Cl)CCl (centres undefined)
not listed: [5] | [7]
inactive: all other assays above

ClC1=C(Cl)[C@]2(Cl)[C@H]3[C@H]([C@@H]4C=C[C@H]3C4)[C@@]1(Cl)C2(Cl)Cl
active: [1] 54.9 µM and 49 µM | [3] 54.9 µM | [4] 54.9 µM | [6] 43.6 µM | [7] 43.6 µM and 38.9 µM | [10] 54.9 µM and 49 µM | [9] 54.9 µM
inactive: [2] | [8]

CC(C)NCC(O)c1ccccc1Cl (centres undefined)
not listed: [5] | [7]
inactive: all other assays above

CCCCCCC[CH2][Sn]([Cl])([Cl])[CH2]CCCCCCC
not listed: [5]
inactive: all other assays above

C#CCC1=C(C)C(OC(=O)C2C(C=C(C)C)C2(C)C)CC1=O (centres undefined)
not listed: [6] | [7]
inactive: all other assays above

COc1c2c(cc3c1OCO3)CCN(C)C2
not listed: [5] | [10]
inactive: all other assays above

CCOP(=O)(OCC)Oc1cc(C)nc(C(C)C)n1
not listed: [5]
inactive: all other assays above
